Screening data as filed in PubChem.
A selection: hits, their analogues and other compounds. The true share with any hit is near 6.1%.
MMP13 inh = MMP13 (human) collagenase inhibition. 65,000 compounds, 0.07% hits. MMP-13 fTHP FRET cleavage, Mca fluorescence. AID 570. inhibition, % at 4 µM;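 active = inhibition above the mean of compound-free control plate wells plus 3 SD, cut at about 14% in these data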;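 note: 0% = DMSO wells and 100% = wells with reference MMP-13 inhibitor after basal subtraction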
M1 ag = activates the M1 muscarinic receptor; CHO-M1 cells, Fluo-4 calcium fluorescence, agonist mode; stronger effect = higher value; B-score at 10 µM; 64,000 compounds, 3% hits; AID 626;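 active = fluorescence rise, raw or as B-score row- and column-corrected plate score, outside the 99.7% band of its plate's samples, either direction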
M1 antagonist = blocks the rat M1 muscarinic receptor response to acetylcholine; P08482; CHO-M1 cells, Fluo-4 calcium, ACh EC80 antagonist mode; stronger effect = lower value; B-score at 10 µM; 64,000 compounds, 3.4% hits;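 active = calcium fluorescence response, raw or row-and-column corrected B-score, differing from the plate sample mean either way at a set confidence level, mostly lower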
MKP-1 inh = inhibitors of human MKP-1 phosphatase; P28562; recombinant MKP-1, OMFP hydrolysis fluorescence; inhibition, %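 (compounds tested at a single concentration somewhere between 10 and 100 µM)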; 65,000 compounds, 0.15% hits;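 active = inhibition above about 50%, limit read from the data; inconclusive = inhibition over screen mean plus 3 SD, below that limit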;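 note: 0% = DMSO max control wells and 100% = wells with enzyme stopped by NaOH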
Cdc25B block = human M-phase inducer phosphatase 2 inhibition. P30305. recombinant Cdc25B, OMFP fluorescence Ex485/Em525. inhibition, %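 (compounds tested at 10 µM final in the well)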. 65,000 compounds, 0.1% hits. AID 368; in the data active = inhibition above about 50%
Target sequence (P30305 whole entry, looked up): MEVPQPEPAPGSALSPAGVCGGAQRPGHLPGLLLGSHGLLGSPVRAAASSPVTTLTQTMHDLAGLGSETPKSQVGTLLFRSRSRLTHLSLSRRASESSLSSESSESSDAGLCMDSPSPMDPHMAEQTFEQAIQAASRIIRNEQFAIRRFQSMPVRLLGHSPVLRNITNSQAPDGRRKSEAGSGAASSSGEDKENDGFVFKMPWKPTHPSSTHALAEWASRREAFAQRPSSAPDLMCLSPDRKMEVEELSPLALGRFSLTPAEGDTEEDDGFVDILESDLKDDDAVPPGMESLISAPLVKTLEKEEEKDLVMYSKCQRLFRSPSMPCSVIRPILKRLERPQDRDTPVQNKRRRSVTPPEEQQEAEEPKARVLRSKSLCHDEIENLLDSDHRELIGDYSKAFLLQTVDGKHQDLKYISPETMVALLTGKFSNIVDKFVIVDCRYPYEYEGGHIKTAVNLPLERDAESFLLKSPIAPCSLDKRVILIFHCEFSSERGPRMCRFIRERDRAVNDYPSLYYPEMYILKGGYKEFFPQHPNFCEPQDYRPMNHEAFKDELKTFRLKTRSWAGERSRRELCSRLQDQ
Hsp90 block = displaces geldanamycin probe from tumor Hsp90; AID 429; P07900; inhibition, % at 30 µM; NCI-N417 lysate Hsp90, Cy3B-geldanamycin FP displacement; 64,000 compounds, 0.35% hits;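 active = inhibition above 50%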;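 note: 0% = tracer plus lysate wells and 100% = tracer alone without lysate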
M1 agonist conf = rat M1 muscarinic agonism, confirmation; shares compounds with M1 ag; CHO-M1 cells, Fluo-4 calcium fluorescence, agonist mode; actives lie on both sides; fluorescence change (max-min) at 10 µM; 1,700 compounds, 19% hits; AID 1488;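 active = fluorescence change differs from the solvent-only DMSO control mean at a set confidence level in both duplicate runs; inconclusive = differs from solvent-only control mean in just one of two runs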;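 note: an EC20 dose of acetylcholine follows compound addition during the same imaging run; raw fluorescence intensity difference in instrument units with no normalization to controls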
M4 ag counter = counter-screen for M1 agonists: activity at rat M4 receptor; shares compounds with M1 ag; 1,700 compounds, 9% hits; CHO M4/Gqi5 cells, Fluo-4 calcium fluorescence, agonist mode; actives lie on both sides; fluorescence change (max-min) at 10 µM;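 active = fluorescence change differing from the plate's solvent-only control wells at 99.7% confidence in both duplicates, whether higher or lower; inconclusive = differs from solvent controls in only one of two duplicates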
Active calls of the source: *.

`COc1ccc(Oc2c(OC)cc(NCCCCCNC(C)C)c3ncccc23)cc1` gave Hsp90 block 15.5.
Screening CCOc1ccc(C2C=C(c3ccccc3)Nc3ncnn32)cc1 (configuration not stated) returned MMP13 inh -242.1, M1 ag 24.6*, M1 antagonist -2.34, MKP-1 inh -25.2, Cdc25B block -9.8, Hsp90 block -2.3, M1 agonist conf 202* and M4 ag counter 150.
Screening Cc1onc(-c2ccccc2Cl)c1C(=O)Nc1cccc(-c2nc3ncccn3c2C)c1 returned MMP13 inh -352.0, M1 ag 3.25*, M1 antagonist -2.29*, MKP-1 inh 26.9, Cdc25B block 30.8, Hsp90 block -4.0, M1 agonist conf inconclusive and M4 ag counter -61.5.
CC(=O)Nc1ccc(S(=O)(=O)N2CCN(C(=O)N3CCOCC3)CC2)cc1 was read as MMP13 inh -0.7, M1 ag 1.36, M1 antagonist 0.0668, MKP-1 inh 12.5, Cdc25B block 0.9 and Hsp90 block -7.2.
Screening Cc1c(C(=O)NCCc2ccccc2)oc2ccc(S(=O)(=O)N3CCOCC3)cc12 returned MMP13 inh -1.1, M1 ag 2.29*, M1 antagonist -1.7, MKP-1 inh 12.5, Cdc25B block -8.2, M1 agonist conf -31* and M4 ag counter inconclusive.
For CCc1ccc(-c2nc(CSCC(=O)N3CCN(c4ccccn4)CC3)c(C)o2)cc1 the results were MMP13 inh -9.6, M1 ag 4.62*, M1 antagonist -1.39, MKP-1 inh 17.6, Cdc25B block -52.9, Hsp90 block -0.3, M1 agonist conf -6.26 and M4 ag counter inconclusive.
Screening CCN1CCCC1CNC(=O)CS(=O)(=O)Cc1nc(-c2ccccc2C)oc1C (configuration not stated) returned MMP13 inh 6.0, M1 ag -1.56, M1 antagonist -0.0714, MKP-1 inh -12.9, Cdc25B block 0.9 and Hsp90 block -2.2.
COc1ccc(N(CC(=O)NC2CCCC2)C(=O)Cn2nnc(-c3ccc(C)cc3)n2)cc1OC was read as MMP13 inh 3.6, M1 ag 13.2*, M1 antagonist 0.0224, MKP-1 inh 8.9, Cdc25B block -10.9, Hsp90 block -0.8, M1 agonist conf inconclusive and M4 ag counter -59.5.
O=C(NC(Cc1ccccc1)C(=O)OCC(=O)N1CCc2ccccc21)c1ccco1 (configuration not stated) was read as MMP13 inh 2.6, M1 ag 2.12, M1 antagonist -1.52, MKP-1 inh -8.9, Cdc25B block -7.0 and Hsp90 block -2.7.
`FC(F)(F)c1ccc(N2CCOCC2)c(NC2=NCCCCC2)c1` gave MMP13 inh 2.9, M1 ag 0.314, M1 antagonist 0.186, MKP-1 inh 2.1, Cdc25B block -11.0 and Hsp90 block -3.6.
O=C(c1cncc(Br)c1)N1CCCc2ccccc21 was read as MMP13 inh 0.4, M1 ag 0.327, M1 antagonist 0.284, MKP-1 inh -24.5, Cdc25B block -19.8 and Hsp90 block -4.3.
Screening COCC(=O)NC(c1ccccc1)c1ccccc1 returned MMP13 inh -5.6, M1 ag 12.8*, M1 antagonist -0.336, MKP-1 inh -4.9, Cdc25B block -18.3, Hsp90 block -5.1, M1 agonist conf -10.8 and M4 ag counter -36.7.
CCOc1ccc(C2C=C(c3ccc(F)cc3)Nc3ncnn32)cc1 (configuration not stated) was read as MMP13 inh -273.7, M1 ag 25.2*, M1 antagonist -0.599, MKP-1 inh 12.4, Cdc25B block -14.2, Hsp90 block -1.0, M1 agonist conf 146* and M4 ag counter 94.2.
For CCc1c(C)nc(Nc2nc(C)c3cc(OC)ccc3n2)[nH]c1=O the results were MMP13 inh -1.2, M1 ag 4.12*, M1 antagonist -0.377, MKP-1 inh 43.3, Cdc25B block 10.6, Hsp90 block -1.7, M1 agonist conf -22.3 and M4 ag counter -19.9.
Screening Cc1ccc(S(=O)(=O)N2CCC(C(=O)N3CCC[C@H]3C(=O)NC3CCS(=O)(=O)C3)CC2)cc1 (some centres not stated) returned MMP13 inh 1.1, M1 ag -1.18, M1 antagonist -0.0373, MKP-1 inh -1.3, Cdc25B block 10.6 and Hsp90 block -2.4.
`Cc1sc2nc(CSc3nc4ccccc4c(=O)n3CCCN3CCOCC3)[nH]c(=O)c2c1C` gave MMP13 inh 4.0, M1 ag 10.5*, M1 antagonist -0.0247, MKP-1 inh 43.0, Cdc25B block -5.2, Hsp90 block -8.4, M1 agonist conf -2.21 and M4 ag counter -41.2.
Screening COc1cc(NC(=O)C=CC(=O)O)c2ncccc2c1 returned Hsp90 block 5.9.
For COC(=O)c1ccc2c(c1)N(Cc1nc(-c3cccc(C)c3)oc1C)C(=O)C1CCCN21 (configuration not stated) the results were MMP13 inh -6.1, M1 ag 1.29, M1 antagonist -0.432, MKP-1 inh inconclusive, Cdc25B block -2.8 and Hsp90 block -12.0.
`CN(C)c1ccc(/C=N/n2ncc3ccccc32)cc1` gave MMP13 inh -13.7, M1 ag -0.0378, M1 antagonist 0.0131, MKP-1 inh 10.6 and Cdc25B block -5.3.
`Cc1noc(NS(=O)(=O)c2ccc(NC(=O)c3cnc4n(c3=O)CCS4)cc2)c1C` gave MMP13 inh -0.3, M1 ag 0.551, M1 antagonist -0.0273, MKP-1 inh 11.9, Cdc25B block -12.9 and Hsp90 block -4.5.
`COc1ccc(-c2cc(C(F)(F)F)n3ncc(C(=O)NCc4ccco4)c3n2)cc1` gave MMP13 inh -65.3, M1 ag 2.86*, M1 antagonist -0.686, MKP-1 inh 14.8, Cdc25B block -1.1, Hsp90 block 0.5, M1 agonist conf 9.97 and M4 ag counter 4.94.
c1cncc(-c2nc(Oc3ccc(-c4nnco4)cc3)c3c4c(sc3n2)CCCC4)c1 was read as MMP13 inh -2.7, M1 ag -0.79, M1 antagonist 0.396, MKP-1 inh 32.2, Cdc25B block -9.6 and Hsp90 block 0.6.
`Cc1ccc(S(=O)(=O)N2CCC(C(=O)N[C@@H](Cc3ccccc3)C(=O)O)CC2)cc1` gave MMP13 inh -5.4, M1 ag 1.64*, M1 antagonist 0.272, MKP-1 inh -7.9, Cdc25B block -4.6, Hsp90 block 3.2, M1 agonist conf -6.82 and M4 ag counter inconclusive.
For CC(C)(C)OC(=O)N1CCC(c2c(C(=O)O)cnn2-c2ccccc2)CC1 the results were MMP13 inh 0.3, M1 ag 0.18, M1 antagonist 0.984, MKP-1 inh 27.3, Cdc25B block -3.0 and Hsp90 block 0.9.
